This is a sample that favours compounds with a hit; in the whole collection about 0.49% have one here.
Anesthetic bind = qHTS Assay for Identification of Novel General Anesthetics | Ferritin light chain (Equus caballus), P02791 | apoferritin/1-aminoanthracene competitive binding, fluorescence | Potency, µM (doses to about 77.5 µM), without a hit: at the highest dose activity change, negative = displacement, actives largely listed as inhibitors | 0.074% of 350,000 active; further: potency means the concentration at half of the fitted maximal effect; on the % scale 0 is the no-effect control and ±100 the full control effect; nearly all actives have a fitted effect of over 20% in size
Target sequence (P02791 2-175 limits assumed): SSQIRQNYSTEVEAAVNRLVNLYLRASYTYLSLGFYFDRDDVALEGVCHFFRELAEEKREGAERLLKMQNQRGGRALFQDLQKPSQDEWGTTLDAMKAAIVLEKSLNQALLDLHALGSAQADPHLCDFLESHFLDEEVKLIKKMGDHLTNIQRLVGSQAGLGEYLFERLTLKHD
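Steps: apoferritin (10 uM) was premixed with half-saturated 1-AMA in PBS, compounds were pin-transferred, plates stood 10 min at room temperature, fluorescence was read at 380/535 nm, and curves were fitted with a Hill equation.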
LDHA inh = qHTS assay for inhibitors of human lactate dehydrogenase; purified LDHA, NADH/diaphorase-resazurin fluorescence; hits give low values; 0.15% of 480,000 active; activity change, % (values are at about 110 or 230 µM); in the data active means activity change below about -30%; inconclusive means mostly about -25% to -30%;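 further: plate controls were DMSO wells for no effect and wells without enzyme for full effect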
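Human LDH5 at 2 nM final in Tris HCl pH 7.4 with 0.06 mM NADH and 0.2 mM pyruvate, reacted 5 minutes at room temperature. Remaining NADH coupled via diaphorase/resazurin; resorufin fluorescence read at 0 and 20 minutes, normalized to enzyme-free and DMSO wells.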
Vif-APOBEC3G blk = qHTS for Inhibitors of Vif-A3G Interactions: qHTS. HeLa A3G-eYFP + Vif (tagged APOBEC3G with the HIV-1 protein that degrades it), YFP fluorescence, overnight. Potency, µM (top dose mostly 46.1 µM), for inactives: top-dose activity, negative = active, hits mostly inhibitors. 0.076% of 410,000 active. AID 602310, 2012; further: potency means the concentration at half of the fitted maximal effect; on the % scale 0 is the no-effect control and ±100 the full control effect; nearly all actives have a fitted effect of over 60% in size
Target sequence (Q9HC16 whole entry, looked up): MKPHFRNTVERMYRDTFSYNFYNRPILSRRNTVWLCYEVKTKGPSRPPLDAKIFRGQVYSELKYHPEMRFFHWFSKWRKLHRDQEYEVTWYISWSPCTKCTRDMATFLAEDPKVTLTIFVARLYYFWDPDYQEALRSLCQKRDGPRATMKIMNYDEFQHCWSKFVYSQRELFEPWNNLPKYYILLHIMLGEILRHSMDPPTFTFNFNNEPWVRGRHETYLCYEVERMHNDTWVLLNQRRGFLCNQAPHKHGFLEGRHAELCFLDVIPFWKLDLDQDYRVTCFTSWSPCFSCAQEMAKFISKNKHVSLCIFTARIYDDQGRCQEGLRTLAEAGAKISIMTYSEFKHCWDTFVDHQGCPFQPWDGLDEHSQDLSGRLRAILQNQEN
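Read-out is eYFP fluorescence (Ex 488/Em 500-530) from Vif-expressing HeLa A3G-eYFP cells; more signal means A3G escaped Vif-mediated degradation. Cells plated overnight, compound pinned in, incubated overnight at 37 deg C.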
Epigenetic reg = Quantitative High-Throughput Screen for Regulators of Epigenetic Control; 0.2% of 280,000 active; murine LDR cells, GFP reporter derepression, 30 h; AID 1865, 2009; Potency, µM (doses to about 53.9 µM), for the others: top-dose GFP activation, actives largely listed as activators; further: potency means the concentration at half of the fitted maximal effect; % of control where 0% means no effect; nearly all actives have a fitted effect of over 60% in size
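GFP-positive cell count by laser-scanning cytometry (objects 20–120 um) after 30 h, 37 C compound exposure of murine LDR cells; reporter is CMV-GFP integrated at a silenced locus, inducible by HDAC or DNMT inhibitors.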
Vif-APOBEC3F blk = qHTS for Inhibitors of Vif-A3F Interactions: qHTS; 0.2% of 390,000 active; HeLa A3F-eYFP + Vif (tagged APOBEC3F with the HIV-1 protein that degrades it), YFP fluorescence increase; Potency, µM (highest dose often 46.1 µM), without a hit: at the highest dose activity, negative = active; further: potency means the concentration at half of the fitted maximal effect; % of control where 0% means no effect; nearly all actives have a fitted effect of over 65% in size
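HeLa cells stably expressing Vif plus C-terminally eYFP-tagged A3F were seeded, incubated overnight at 37 deg C, dosed with compound, incubated overnight again at 37 deg C. Yellow fluorescence (Ex 488/Em 500-530) reported blocked Vif-mediated A3F-eYFP degradation.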
* marks the source's active call; other numbers are inactive results. Unless noted, the call rests on the fitted dose curve; in most records, active means well fitted curve in the direction sought with a large enough effect; inconclusive means small, poorly fitted or top-dose-only effect, or another doubt; inactive means no such curve, though single readings can be large; an effect the other way counts as inactive or inconclusive.

CCn1c2ccccc2c2cc(NC(=O)c3ccc(Br)o3)ccc21 was read as Anesthetic bind inconclusive, LDHA inh 2, Vif-APOBEC3G blk inconclusive, Epigenetic reg 14µM* and Vif-APOBEC3F blk -13%.
For O=C(CC1N=C2c3ccccc3N=C(SCC(=O)Nc3ccc(F)cc3)N2C1=O)NCc1ccco1 (configuration not stated) the results were Anesthetic bind 0%, LDHA inh -3, Vif-APOBEC3G blk 2%, Epigenetic reg 0% and Vif-APOBEC3F blk 0%.
For CCc1noc(C)c1C(=O)OCC(=O)Nc1ccccc1SC the results were LDHA inh -3, Vif-APOBEC3G blk -2% and Vif-APOBEC3F blk 7%.
For COc1cc(OC)cc(-c2nc(-c3cccs3)no2)c1 the results were Anesthetic bind -4%, LDHA inh -3, Vif-APOBEC3G blk -6%, Epigenetic reg 0% and Vif-APOBEC3F blk -2%.
Screening CCOc1ccc(-c2cc(NC(=O)c3c(F)cccc3F)c(C(=O)OC)s2)cc1 returned Anesthetic bind 33%, LDHA inh 1, Vif-APOBEC3G blk 4%, Epigenetic reg 0% and Vif-APOBEC3F blk 6%.
Screening COc1ccc(C2NN=C(c3c[nH]c4ccccc34)C2O)cc1 (configuration not stated) returned Anesthetic bind -12%, LDHA inh 1, Vif-APOBEC3G blk inconclusive and Vif-APOBEC3F blk 22µM*.
Screening CCOC(=O)c1ccc(NC(=O)CSc2nc(-c3cccs3)cc(C(F)(F)F)c2C#N)cc1 returned Anesthetic bind 28%, LDHA inh -2, Vif-APOBEC3G blk inconclusive, Epigenetic reg 10µM* and Vif-APOBEC3F blk 4µM*.
Cc1ccc(-n2c(C)cc(/C=c3/sc4nc5ccccc5n4c3=O)c2C)cc1 was read as Anesthetic bind -11%, LDHA inh -2, Vif-APOBEC3G blk 0% and Epigenetic reg -1%.
COc1ccc(N/C=C/C(=O)c2sc(-c3ccccc3)nc2C)cc1 was read as Anesthetic bind -20%, LDHA inh 3, Vif-APOBEC3G blk 11µM*, Epigenetic reg 2% and Vif-APOBEC3F blk -11%.
`Cc1cc(C)c2cc(C#N)c(N3CCCC3)nc2c1` gave Anesthetic bind 2%, LDHA inh -6, Vif-APOBEC3G blk 3%, Epigenetic reg -1% and Vif-APOBEC3F blk -11%.
`CC(=O)c1ccc2cccc3c2c1N=CN3C` gave Anesthetic bind 61%, LDHA inh 15, Vif-APOBEC3G blk 13µM*, Epigenetic reg 0% and Vif-APOBEC3F blk inconclusive.
`Cc1nc(Nc2nc(C(C)C)cc(=O)[nH]2)nc2c(C)cccc12` gave LDHA inh 9.
Screening CCOC(=O)c1sc(NC(=S)NC(=O)c2ccco2)nc1C returned Anesthetic bind -13%, LDHA inh -4, Vif-APOBEC3G blk -1%, Epigenetic reg -1% and Vif-APOBEC3F blk 22µM*.
COc1ccc(OC)c(NC(=O)Cn2cnc3onc(-c4ccc(Cl)cc4)c3c2=O)c1 was read as Anesthetic bind -7%, LDHA inh -2, Vif-APOBEC3G blk 1.3µM*, Epigenetic reg 12% and Vif-APOBEC3F blk -9%.
Screening Cc1cc(/C=C/c2ccnc3ccccc23)ccc1N returned LDHA inh 3 and Vif-APOBEC3G blk 10µM*.
`CC(C)CNS(=O)(=O)c1ccc(C(=O)Nc2ccc3c(c2)OCCO3)cc1` gave Anesthetic bind -17%, LDHA inh -8, Vif-APOBEC3G blk -6%, Epigenetic reg -1% and Vif-APOBEC3F blk -1%.
`O=C(COC(=O)/C=C/c1cccc(Br)c1)NC1CC1` gave LDHA inh -8, Vif-APOBEC3G blk 0% and Vif-APOBEC3F blk 1%.
`CCCCC(=O)NC(c1ccccc1Cl)c1ccc2cccnc2c1O` (configuration not stated) gave Anesthetic bind -6%, LDHA inh 12, Vif-APOBEC3G blk -18% and Vif-APOBEC3F blk 0%.
CN(C)c1ccc(C2C=C(c3ccccc3)Nc3nnnn32)cc1 (configuration not stated) was read as Anesthetic bind -15%, LDHA inh 2, Vif-APOBEC3G blk inconclusive, Epigenetic reg 9% and Vif-APOBEC3F blk 25µM*.
For CCN1C(=O)/C(=C2/Sc3ccccc3N2CC)SC1=S the results were Anesthetic bind -11%, LDHA inh 0, Vif-APOBEC3G blk -2% and Vif-APOBEC3F blk 1%.
For COc1ccc(-c2nc3c4ccccc4ccn3c2Cc2ccsc2)cc1OC the results were LDHA inh -5 and Vif-APOBEC3G blk 8.9µM*.
For CSc1nc(-c2ccco2)nn1C(=O)c1cccs1 the results were Anesthetic bind -20%, LDHA inh -1, Vif-APOBEC3G blk 0%, Epigenetic reg -2% and Vif-APOBEC3F blk -7%.
`Cc1ccc(NC(=O)CSc2nc(-c3ccc(C(C)(C)C)cc3)nc3cc(=O)[nH]n23)cc1C` gave Anesthetic bind -20%, LDHA inh -41*, Vif-APOBEC3G blk -3%, Epigenetic reg -3% and Vif-APOBEC3F blk inconclusive.
`COc1cc(CN2CCNC(=O)C2CC(=O)NCc2csc(C(C)C)n2)cc(OC)c1` (configuration not stated) gave Anesthetic bind -11%, LDHA inh 0, Vif-APOBEC3G blk 3%, Epigenetic reg -5% and Vif-APOBEC3F blk 1%.
`Cc1ccc(C)c(N2CCN(C(=O)Cn3ncc4ccsc4c3=O)CC2)c1` gave Anesthetic bind 16%, LDHA inh 1, Vif-APOBEC3G blk 0%, Epigenetic reg -4% and Vif-APOBEC3F blk 4%.
O=C(NNC(=O)c1cc(-c2ccco2)nc2ccccc12)c1ccccc1 was read as Anesthetic bind 131%, LDHA inh 0, Vif-APOBEC3G blk -3%, Epigenetic reg 1% and Vif-APOBEC3F blk 2%.
Screening CC(C(=O)Nc1ccc(F)c(F)c1)N1CCN(C)CC1 (configuration not stated) returned Anesthetic bind -8%, LDHA inh -30*, Vif-APOBEC3G blk 2% and Vif-APOBEC3F blk -2%.
`CCOC(=O)c1c(NC(=O)CSc2nc3ccc(OC)cc3[nH]2)sc2c1CC(C)(C)NC2(C)C` gave LDHA inh -1, Vif-APOBEC3G blk inconclusive and Vif-APOBEC3F blk 25µM*.
For Cc1ccccc1Oc1ccc2c(c1)[C@@H]1C[C@H](N(C)C(=O)c3cccnc3)[C@H]([C@H](C)O)C(=O)N1CC2 the results were LDHA inh -32*, Vif-APOBEC3G blk -7% and Vif-APOBEC3F blk -4%.
`CCOc1ccccc1N` gave LDHA inh -5, Vif-APOBEC3G blk 1% and Vif-APOBEC3F blk 3%.

High-throughput results from PubChem.
